According to PubChem BioAssay:
Calls of active or inactive are those of the source.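 How the source made its calls: active means compounds killing one labelled cell type while sparing the other, by normalised counts and ratio limits, not self-fluorescent; inactive means the rest.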

Test: EMT-state selective cytotoxicity in co-culture – imaging, PC-3E GFP, TEM4-18 mCherry, primary screen (AID 1345086);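 further: normalised mesenchymal count divided by normalised epithelial count so high means epithelial killing; cells exposed to compound for 72 h before imaging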
Conditions: PC-3E GFP / TEM4-18 mCherry co-culture, imaging cell counts; at 1 µM; actives lie on both sides; counts scaled to control wells, 1 = unselective

| SMILES | red/green cell ratio (normalised) |
| --- | --- |
| C/C=C/[C@@H]1C=C[C@@H]2C[C@H](C)CC[C@H]2[C@]1(C)/C(O)=C1\C(=O)[C@H](CO)N(C)C1=O | 1.03 (inactive) |
| CCCC1=CC(=O)[C@H](O)[C@H]1O | 1.01 (inactive) |
| COc1cc(/C=C/C(=O)/C=C(O)/C=C/c2ccc(O)c(OC)c2)ccc1O | 1.04 (inactive) |
| O=C1N=NC(=O)N1c1ccccc1 | 0.86 (inactive) |
| C/C=C/c1cc2c(c(=O)o1)C(=O)[C@@H](O)[C@H](C)O2 | 1.02 (inactive) |
| COC(=O)CNC(=O)c1ccc([C@H](O)c2ccccc2)cn1 | 0.87 (inactive) |
| O=c1c(O)c(-c2ccc(O)c(O)c2)oc2c(O[C@@H]3O[C@H](CO)[C@H](O)[C@@H](O)[C@H]3O)c(O)cc(O)c12 | 0.95 (inactive) |
| O=c1c(O)cccc2cc(O)c(O)c(O)c12 | 0.92 (inactive) |
| COC(=O)C[C@@H]1C2(C)C(=O)[C@@H](CC3C2CC[C@]2(C)C3CC(=O)O[C@H]2c2ccoc2)[C@H](OC(C)=O)C1(C)C (some centres not stated) | 0.92 (inactive) |
| COC(=O)[C@H](Cc1ccccc1)NC(=O)/C(=C1\OC(=O)C(c2ccccc2)=C1O)c1ccccc1 | 0.97 (inactive) |
| CCC(C)[C@H]1O[C@]2(CC[C@@H]1C)C[C@@H]1C[C@@H](C/C=C(\C)[C@@H](OC3C[C@H](OC)C(O[C@H]4C[C@H](OC)[C@@H](O)[C@H](C)O4)[C@H](C)O3)[C@@H](C)/C=C/C=C3\COC4[C@H](O)C(C)=C[C@@H](C(=O)O1)[C@]34O)O2 (some centres not stated) | 0.84 (inactive) |
| CC/C=C1C=C(/C=C/CO)C(=O)O/1 | 1.01 (inactive) |
